From PubChem BioAssay (NCATS) come the findings set out here.

Results filed as inconclusive are left out. The source made the active and inactive calls. Calls follow the shape of the dose curve; as a rule, active = well fitted curve in the direction sought with a large enough effect; inconclusive = small, poorly fitted or top-dose-only effect, or another doubt; inactive = no such curve, though single readings can be large; an effect the other way counts as inactive or inconclusive.

Experiment [1] is described as follows: NS1 protein of Zika virus - qHTS assay to identify small molecule inhibitors in human HEK 293 cells (AID 1347053). Also: series mostly up to about 46 µM; nearly all actives have a fitted effect of over 55% in size. An outline of the steps: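 Readout was TR-FRET using paired anti-NS1 antibodies after 24 h infection of HEK 293 cells with ZIKV MR766 (MOI = 0.5). Compound preceded virus by 1 h; reduced signal reflects lower NS1 expression.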
(qHTS replaces the single test concentration by a dilution series.)

The nature of experiment [2]: qHTS of pediatric cancer cell lines to identify multiple opportunities for drug repurposing: Primary screen for DAOY cells (AID 1347090). Also: nearly all actives have a fitted effect of over 55% in size. Also: potency is read from the fitted curve at half-maximal effect. The method in brief: (§1)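 Viability measured as metabolically active cells via CellTiter-Glo luminescence following 48 hours of compound exposure, 11-point dilutions in confirmatory testing. 500-1,000 cells/well plated 5 hours before dosing; controls were DMSO and 2.3 µM bortezomib.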

The nature of experiment [3]: qHTS of pediatric cancer cell lines to identify multiple opportunities for drug repurposing: Primary screen for A673 cells (AID 1347092). Also: nearly all actives have a fitted effect of over 45% in size. Also: potency is read from the fitted curve at half-maximal effect. An outline of the steps:
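Titration-based qHTS on A673 cells: MIPE compounds spanned 11 points (0.78 nM to 46 µM final), NPC compounds 8 points (0.59 nM to 46 µM final). Viability after 48 h was measured by ATP luminescence.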

Experiment [4] can be described thus: qHTS of pediatric cancer cell lines to identify multiple opportunities for drug repurposing: Primary screen for BT-37 cells (AID 1347094). Also: potency is read from the fitted curve at half-maximal effect. An outline of the steps:
(§2)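 500-1,000 cells/well; 5 h pre-incubation 37 °C/5% CO2; compound pinned; 48 h; CellTiter-Glo, 15 min RT; luminescence. MIPE 11-pt from 0.78 nM, NPC 8-pt from 0.59 nM final. Bortezomib 2.3 µM final as positive control.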

Experiment [5] is described as follows: qHTS of pediatric cancer cell lines to identify multiple opportunities for drug repurposing: Primary screen for NB-EBc1 cells (AID 1347095). The method in brief:
as §2

Experiment [6] can be described thus: qHTS of pediatric cancer cell lines to identify multiple opportunities for drug repurposing: Primary screen for U-2 OS cells (AID 1347096). Also: nearly all actives have a fitted effect of over 50% in size. Also: potency is read from the fitted curve at half-maximal effect. The method in brief:
(§3)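 Viability after 48 h compound treatment at 37C, 500-1,000 cells/well, read as ATP luminescence with CellTiter-Glo. Primary screens used 11-point (MIPE, 0.78 nM-46 µM) or 8-point (NPC, 0.59 nM-46 µM) final concentrations; follow-up screens used 11-point dilutions.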

Experiment [7] can be described thus: qHTS of pediatric cancer cell lines to identify multiple opportunities for drug repurposing: Primary screen for Saos-2 cells (AID 1347097). Also: nearly all actives have a fitted effect of over 40% in size. Also: potency is read from the fitted curve at half-maximal effect. An outline of the steps:
as §2

Experiment [8] in a line: qHTS of pediatric cancer cell lines to identify multiple opportunities for drug repurposing: Primary screen for SK-N-SH cells (AID 1347098). Also: nearly all actives have a fitted effect of over 65% in size. Also: potency is read from the fitted curve at half-maximal effect. An outline of the steps: (§4)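 Cells (500-1,000/well) rested 5 h, then received compounds for 48 h; metabolically active cells were measured by CellTiter-Glo luminescence. Final concentrations spanned up to 46 µM (MIPE, 11-point) or 0.59 nM-46 µM (NPC, 8-point) in primary screens, 11-point in follow-ups.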

The nature of experiment [9]: qHTS of pediatric cancer cell lines to identify multiple opportunities for drug repurposing: Primary screen for NB1643 cells (AID 1347099). Also: nearly all actives have a fitted effect of over 50% in size. Also: potency is read from the fitted curve at half-maximal effect. An outline of the steps:
as §2

Experiment [10] is described as follows: qHTS of pediatric cancer cell lines to identify multiple opportunities for drug repurposing: Primary screen for LAN-5 cells (AID 1347100). Also: potency is read from the fitted curve at half-maximal effect. The method in brief: as §3
Experiment [11] is described as follows: qHTS of pediatric cancer cell lines to identify multiple opportunities for drug repurposing: Primary screen for BT-12 cells (AID 1347101). Also: nearly all actives have a fitted effect of over 25% in size. Also: potency is read from the fitted curve at half-maximal effect. An outline of the steps:
as §4

A short description of experiment [12]: qHTS of pediatric cancer cell lines to identify multiple opportunities for drug repurposing: Primary screen for Rh18 cells (AID 1347102). Also: nearly all actives have a fitted effect of over 65% in size. Also: potency is read from the fitted curve at half-maximal effect. An outline of the steps: as §3
Experiment [13] is described as follows: qHTS of pediatric cancer cell lines to identify multiple opportunities for drug repurposing: Primary screen for OHS-50 cells (AID 1347103). Also: nearly all actives have a fitted effect of over 40% in size. Also: potency is read from the fitted curve at half-maximal effect. The method in brief:
as §4

The nature of experiment [14]: qHTS of pediatric cancer cell lines to identify multiple opportunities for drug repurposing: Primary screen for RD cells (AID 1347104). Also: nearly all actives have a fitted effect of over 55% in size. Also: potency is read from the fitted curve at half-maximal effect. The method in brief: as §2
A short description of experiment [15]: qHTS of pediatric cancer cell lines to identify multiple opportunities for drug repurposing: Primary screen for SK-N-MC cells (AID 1347093). Also: potency is read from the fitted curve at half-maximal effect. An outline of the steps:
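Metabolically active cells were quantified by ATP-dependent luminescence (CellTiter-Glo, 15 min at room temperature) following 48 h treatment. Cells had been plated at 500-1,000 per well and settled for 5 h beforehand.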

Experiment [16] can be described thus: qHTS of pediatric cancer cell lines to identify multiple opportunities for drug repurposing: Primary screen for SJ-GBM2 cells (AID 1347091). Also: potency is read from the fitted curve at half-maximal effect. An outline of the steps: as §1

For `COc1cccc(OC)c1C(=O)N[C@@H]1C(=O)N2[C@@H]1SC(C)(C)[C@@H]2C(=O)O`, the Potency entry in experiment [1], in experiment [2], in experiment [3], in experiment [4], in experiment [5] and in experiment [6] was “inactive” in each case. For the same compound, the Potency result in experiment [7], in experiment [8], in [9], in experiment [10], in experiment [11] and in experiment [12] was “inactive” in each case. Further, the Potency result in experiment [13] and in experiment [14] was “inactive” each time.

`Cc1cccn2c(=O)c(-c3nnn[nH]3)cnc12`: the Potency entry in [1], in experiment [2], in experiment [3], in experiment [4], in experiment [5] and in [6] was “inactive” throughout. The Potency result in experiment [7], in experiment [8], in experiment [9], in experiment [10], in [11] and in [12] was “inactive” throughout. For the same compound, the Potency result in [14] is “inactive”.

`Cc1cccc(C)c1NC(=O)CN1CCN(CCCC(c2ccc(F)cc2)c2ccc(F)cc2)CC1`: the Potency entry in [1], in [2], in experiment [3], in experiment [15], in experiment [4] and in [6] was “inactive” in each case. Moreover, the Potency entry in [7], in experiment [8], in experiment [9], in experiment [11], in experiment [12] and in experiment [14] was “inactive” each time.

`CC(C)(CO)[C@@H](O)C(=O)NCCCO`: the Potency entry in [1], in [2], in experiment [3], in experiment [15], in [4] and in [5] was “inactive” in each case. Also, the Potency entry in [6], in experiment [7], in experiment [8], in experiment [9], in [10] and in experiment [11] was “inactive” in each case. For the same compound, the Potency result in experiment [12], in [13] and in [14] was “inactive” in each case.

Regarding `COc1cc(-c2ccc(=O)[nH]n2)ccc1OC(F)F`, the Potency entry in experiment [1], in experiment [2], in [16], in [3], in [15] and in experiment [4] was “inactive” each time. Besides, the Potency entry in experiment [5], in experiment [6], in experiment [9], in experiment [10], in [11] and in experiment [12] was “inactive” throughout. Also, in experiment [13], the Potency result is “inactive”.

For `COc1cc(C(=S)N2CCOCC2)cc(OC)c1OC`, the Potency entry in experiment [1], in experiment [2], in experiment [16], in experiment [3], in experiment [4] and in [5] was “inactive” in each case. The Potency result in [6], in [7], in experiment [8], in experiment [10], in experiment [11] and in experiment [12] was “inactive” in each case. Further, the Potency entry in [13] and in [14] was “inactive” in each case.

For the compound `COCc1c(C(C)C)nc(C(C)C)c(/C=C/[C@@H](O)C[C@@H](O)CC(=O)O)c1-c1ccc(F)cc1`, in experiment [1], the Potency result was “inactive”. In addition, the Potency was 0.266 µM (active) in experiment [2]; 0.237 µM (active) in experiment [16]; 0.668 µM (active) in experiment [3]; 1.19 µM (active) in [15]; 2.19 µM (active) in experiment [4]; 0.841 µM (active) in experiment [6]. In addition, the Potency in [7] is 0.106 µM (active); in [8] it was 0.433 µM (active); in [10] it was 3.76 µM (active); in experiment [12], 0.473 µM (active); in experiment [13], 0.309 µM (active); in experiment [14], 1.68 µM (active).

Regarding `NC(=NCCCCCCN=C(N)/N=C(\N)Nc1ccc(Cl)cc1)/N=C(\N)Nc1ccc(Cl)cc1`, the Potency result in experiment [1] is “inactive”. In addition, the Potency in experiment [2] is 21.1 µM (active); in experiment [3], 21.1 µM (active); in experiment [7], 26.6 µM (active); in [8], 7.7 µM (active); in experiment [11], 9.78 µM (active).

For the compound `Cc1cc(O)c(C(C)C)cc1Cl`, the Potency result in [1], in [2], in [3], in experiment [15], in experiment [4] and in experiment [5] was “inactive” each time. Besides, the Potency result in experiment [6], in experiment [8], in [10], in [11], in experiment [12] and in experiment [14] was “inactive” throughout.

In the case of `CCCCC(=O)O[C@]1(C(=O)CO)CC[C@H]2[C@@H]3CCC4=CC(=O)CC[C@]4(C)[C@H]3[C@@H](O)C[C@@]21C`, the Potency result in [1], in [2], in experiment [16], in experiment [3], in experiment [4] and in experiment [5] was “inactive” each time. In addition, the Potency entry in experiment [6], in [7], in experiment [8], in [10], in [11] and in experiment [12] was “inactive” in each case.

With `Cc1c(N(C)CS(=O)(=O)O)c(=O)n(-c2ccccc2)n1C`, the Potency result in [1], in [2], in experiment [16], in experiment [15], in [4] and in experiment [5] was “inactive” each time. The Potency result in experiment [6], in [7], in [8], in experiment [9], in experiment [11] and in experiment [12] was “inactive” each time. The Potency entry in experiment [14] was “inactive”.

In the case of `Cc1ccc(O)c2ncccc12`, the Potency entry in experiment [1] and in experiment [16] was “inactive” throughout. Moreover, the Potency in experiment [2] is 3.35 µM (active); in experiment [7] it was 21.1 µM (active); in experiment [8] it was 7.7 µM (active); in experiment [9] it was 2.37 µM (active); in [11], 11 µM (active); in experiment [14] it was 8.41 µM (active).

In the case of `Cc1c(C)n(Cc2ccccc2)c2ccc(C(=O)OCCN(C)C)cc12`, the Potency result in [1], in [2], in experiment [3], in [4], in experiment [6] and in experiment [9] was “inactive” each time. Besides, the Potency result in experiment [10] and in experiment [14] was “inactive” each time.

Consider `CCN1CCC[C@H]1CNC(=O)c1c(OC)ccc(Br)c1OC`, for which the Potency entry in experiment [1], in experiment [2], in experiment [16], in experiment [3], in experiment [4] and in experiment [5] was “inactive” throughout. The Potency entry in experiment [6], in [7], in [8], in [9], in experiment [11] and in experiment [12] was “inactive” throughout. For the same compound, the Potency result in experiment [14] is “inactive”.

Turning to `CC(C)NC[C@@H](O)COc1cccc2ccccc12`, the Potency result in experiment [1], in [2], in [16], in experiment [4], in experiment [5] and in experiment [6] was “inactive” in each case. The Potency result in [8], in experiment [9], in [10], in [11] and in experiment [12] was “inactive” in each case.

With `CC(Cc1ccccc1)(NC(=O)CN)c1ccccc1` (stereo unspecified), the Potency result in experiment [1], in [2], in [16], in experiment [3], in experiment [15] and in experiment [4] was “inactive” in each case. The Potency entry in experiment [6], in experiment [7], in experiment [8], in experiment [10], in [11] and in [12] was “inactive” in each case.

Take `C=C1C[C@H]2[C@@H]3C=C(C)C4=CC(=O)CC[C@]4(C)[C@H]3CC[C@]2(C)[C@@]1(OC(C)=O)C(C)=O`: the Potency entry in experiment [1], in experiment [2], in experiment [16], in experiment [3], in experiment [4] and in [5] was “inactive” each time. Besides, the Potency entry in experiment [6], in experiment [7], in experiment [8], in experiment [9], in experiment [12] and in experiment [14] was “inactive” each time. In experiment [13], the Potency was 30.9 µM (active).

As to `CCN(CC)CCOC(=O)C(c1ccccc1)C1CCCCC1` (stereo unspecified), the Potency entry in experiment [1], in [2], in experiment [3], in experiment [6], in experiment [10] and in [12] was “inactive” throughout. The figures for the Potency in experiment [7], in experiment [8] and in [13] were 23.7 µM (active), 30.7 µM (active) and 21.9 µM (active), respectively.
